± gives the standard deviation.

The subject of the first assay is MILI (PIWIL2) piRISC loaded with piRNA #1 (26 nt). Briefly: pre-steady-state target cleavage rate (min^-1); guide: piRNA #1 5'p-UGAGGUAGUAGGUUGUAUAGUAUCCA; higher = faster piRNA-guided slicing of the target. As to conditions: auxiliary factor: 500 nM mouse GTSF1. The procedure, abridged: (§1)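 Cleave-'n-Seq reactions paired 0.1 nM transcribed, DNA-blocked target RNA library with 1 nM active affinity-purified piRISC holding one synthetic guide, plus or minus 500 nM GTSF1 partner protein, in HEPES–potassium acetate buffer at 33 °C for 0–8 or 0–960 min. After sequencing of uncleaved targets and normalisation to depth and weakly complementary targets, the pre-steady-state cleavage rate was taken from a burst-and-steady-state fit. Three trials were pooled, and k3 was capped at 0.0001 min^-1.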
With GGAGAGGAUAGUAUACAACCUACAACCUCA, the “pre-steady-state target cleavage rate” value is 0.037 ± 0.0093.

As to GGAGACGAAACAAUACAACCUACUACCUCA, the “pre-steady-state target cleavage rate” value was 0.167 ± 0.026.

As for GGAGAGGUUACUAUACAACCAACUACCUCA, the “pre-steady-state target cleavage rate” value was 0.00725 ± 0.0016.

As for GGAGACCUUACUAUACAACGUACUACCUGA, the “pre-steady-state target cleavage rate” value was 0.0102 ± 0.0027.

Consider GGAGACCUUACUUUACAACCUAGUACCUCA, for which the “pre-steady-state target cleavage rate” value was found to be 0.047 ± 0.011.

GGAGACCAUAGUAAACAACCUACUACCUCA: the “pre-steady-state target cleavage rate” value stood at 0.0682 ± 0.009.

On to GGAGAGGAUACAUAUACAACCUACUACCUCA, for which the “pre-steady-state target cleavage rate” value came to 0.104 ± 0.0078.

Turning to GGAGAGGAUACUAUACAACCUACUAGCUCA, the “pre-steady-state target cleavage rate” value was found to be 0.0627 ± 0.012.

For GGAGACCUUAUCUAUACAACCUACUACCUCA, the “pre-steady-state target cleavage rate” value was 0.115 ± 0.014.

In the case of GGAGACCUUACUAUACAACCUACUACCCUCA, the “pre-steady-state target cleavage rate” value was 0.17 ± 0.019.

On to GGAGUGGAUACUAAACAACCUACUACCACA, for which the “pre-steady-state target cleavage rate” value amounted to 0.113 ± 0.011.

As to “GGAGACCUUACUAUACAACCUACUAGGAGA [g6:g22:cont:t1A]”, the “pre-steady-state target cleavage rate” value was 0.00747 ± 0.0032.

As to GGAGUGGAUACUAUACAACCUACUACCGCA, the “pre-steady-state target cleavage rate” value amounted to 0.0694 ± 0.0095.

Take GGAGUGGAUACUAUACGACCUACUACCUCA: the “pre-steady-state target cleavage rate” value is 0.135 ± 0.0095.

For the sequence GGAGACCAUCCUAUACAACCUACUACCUCA, the “pre-steady-state target cleavage rate” value is 0.16 ± 0.03.

Regarding GGAGACCAUACUAUACAUCCUACUACGUCA, the “pre-steady-state target cleavage rate” value amounted to 0.158 ± 0.027.

Turning to GGAGACCUAACUAUACACCCUACUACCUCA, the “pre-steady-state target cleavage rate” value is 0.0388 ± 0.013.

GGAGACCAUACUAUACAACCUACUUGCUCA: the “pre-steady-state target cleavage rate” value is 0.13 ± 0.032.

For the sequence GGAGAGGAUACAUUACAACCUACUACCUCA, the “pre-steady-state target cleavage rate” value is 0.148 ± 0.012.

On to GGAGACAAUACUAUACAACCUACUACCUCA, for which the “pre-steady-state target cleavage rate” value is 0.253 ± 0.021.

In the case of GGAGACCUAUGAAGUACAACCUACUACCUCA, the “pre-steady-state target cleavage rate” value was 0.00594 ± 0.0028.

With GGAGAGGAUACUAUACUAGCUACUACCUCA, the “pre-steady-state target cleavage rate” value was 0.113 ± 0.011.

For the sequence GGAGACCUAACCAUACAACCUACUACCUCA, the “pre-steady-state target cleavage rate” value worked out at 0.12 ± 0.072.

With GGAGACCAUACAAUACAACCUACUACCUGA, the “pre-steady-state target cleavage rate” value is 0.12 ± 0.019.

Regarding GGAGAGGAUACUAUACUACCUAGUACCUCA, the “pre-steady-state target cleavage rate” value is 0.00407 ± 0.0037.

Turning to GGAGUGGAUACUAUACAACCCACUACCUCA, the “pre-steady-state target cleavage rate” value was 0.0174 ± 0.0024.

With GGAGUGGAUACUAUACAACCUACUACGUGA, the “pre-steady-state target cleavage rate” value was 0.0157 ± 0.0044.

Regarding GGAGACGAUACUAUACACCUACUACCUCA, the “pre-steady-state target cleavage rate” value turned out to be 0.0294 ± 0.0067.

Take GGAGACCAUACUAUACAACCUAGAUCCUCA: the “pre-steady-state target cleavage rate” value is 0.0232 ± 0.0082.

In the case of GGAGUGGAUAUCUAUACAACCUACUACCUCA, the “pre-steady-state target cleavage rate” value came to 0.0708 ± 0.0091.

Consider GGAGACCAUACUAUACAACCUACUACAUCA, for which the “pre-steady-state target cleavage rate” value was 0.0875 ± 0.011.

Take GGAGUGCAUACUAUACAUCCUACUACCUCA: the “pre-steady-state target cleavage rate” value amounted to 0.313 ± 0.015.

Turning to GGAGAGGAUACUGAUACAACCUACUACCUCA, the “pre-steady-state target cleavage rate” value came to 0.17 ± 0.014.

For the sequence GGAGAGGAUACUAUUCAAGCUACUACCUCA, the “pre-steady-state target cleavage rate” value came to 0.131 ± 0.014.

With GGAGACGAUACUAUACAAGCUAGUACCUCA, the “pre-steady-state target cleavage rate” value worked out at 0.105 ± 0.028.

On to GGAGAGGAUAGUAUACAACCUACUACCACA, for which the “pre-steady-state target cleavage rate” value was determined as 0.0774 ± 0.011.

For the sequence “GGAGACCAUACUAUACAACCUACUACCUCA [g2:g23:cont:t1A]”, the “pre-steady-state target cleavage rate” value turned out to be 0.178 ± 0.023.

As for GGAGACCAUACUACUACAACCUACUACCUCA, the “pre-steady-state target cleavage rate” value was 0.137 ± 0.015.

Consider GGAGACCAUACUAUACAACCUAGUACCUCA, for which the “pre-steady-state target cleavage rate” value was 0.0657 ± 0.013.

For the sequence “GGAGACCUUACUAUACAACCUACUACCUCU [g2:g22:cont:t1U]”, the “pre-steady-state target cleavage rate” value came to 0.177 ± 0.017.

For a further assay, the system named is EfPiwi piRISC loaded with piRNA #1 (26 nt). The experiment in a line: pre-steady-state target cleavage rate (min^-1); auxiliary factor: 500 nM Ephydatia muelleri Gtsf1; guide: piRNA #1 5'p-UGAGGUAGUAGGUUGUAUAGUAUCCA; MIWI and MILI are mouse PIWI proteins and EfPiwi is from a freshwater sponge; tags in brackets are library labels; higher = faster piRNA-guided slicing of the target.
Conditions: not given
In outline: as §1
In the case of GGAGAGGAUAGUAUACAACCUACAACCUCA, the “pre-steady-state target cleavage rate” value came out at 0.00249 ± 0.0021.

For the sequence GGAGACGAAACAAUACAACCUACUACCUCA, the “pre-steady-state target cleavage rate” value was 0.00789 ± 0.0038.

Turning to GGAGAGGUUACUAUACAACCAACUACCUCA, the “pre-steady-state target cleavage rate” value was determined as 0.00401 ± 0.002.

In the case of GGAGACCUUACUAUACAACGUACUACCUGA, the “pre-steady-state target cleavage rate” value turned out to be 0.00475 ± 0.0042.

For the sequence GGAGACCUUACUUUACAACCUAGUACCUCA, the “pre-steady-state target cleavage rate” value worked out at 0.00395 ± 0.0033.

For GGAGACCAUAGUAAACAACCUACUACCUCA, the “pre-steady-state target cleavage rate” value is 0.00482 ± 0.0034.

Turning to GGAGAGGAUACAUAUACAACCUACUACCUCA, the “pre-steady-state target cleavage rate” value is 0.0587 ± 0.024.

As to GGAGAGGAUACUAUACAACCUACUAGCUCA, the “pre-steady-state target cleavage rate” value turned out to be 0.00484 ± 0.0019.

Turning to GGAGACCUUAUCUAUACAACCUACUACCUCA, the “pre-steady-state target cleavage rate” value stood at 0.0368 ± 0.017.

On to GGAGACCUUACUAUACAACCUACUACCCUCA, for which the “pre-steady-state target cleavage rate” value was 0.00416 ± 0.0023.

For GGAGUGGAUACUAAACAACCUACUACCACA, the “pre-steady-state target cleavage rate” value is 0.003 ± 0.0021.

As for “GGAGACCUUACUAUACAACCUACUAGGAGA [g6:g22:cont:t1A]”, the “pre-steady-state target cleavage rate” value amounted to 0.00279 ± 0.0024.

For the sequence GGAGUGGAUACUAUACAACCUACUACCGCA, the “pre-steady-state target cleavage rate” value is 0.00573 ± 0.002.

In the case of GGAGUGGAUACUAUACGACCUACUACCUCA, the “pre-steady-state target cleavage rate” value was determined as 0.0922 ± 0.036.

With GGAGACCAUCCUAUACAACCUACUACCUCA, the “pre-steady-state target cleavage rate” value amounted to 0.01 ± 0.006.

GGAGACCAUACUAUACAUCCUACUACGUCA: the “pre-steady-state target cleavage rate” value was found to be 0.00585 ± 0.0034.

GGAGACCUAACUAUACACCCUACUACCUCA: the “pre-steady-state target cleavage rate” value stood at 0.00682 ± 0.0033.

Turning to GGAGACCAUACUAUACAACCUACUUGCUCA, the “pre-steady-state target cleavage rate” value was determined as 0.00354 ± 0.002.

For GGAGAGGAUACAUUACAACCUACUACCUCA, the “pre-steady-state target cleavage rate” value came out at 0.007 ± 0.0035.

Turning to GGAGACAAUACUAUACAACCUACUACCUCA, the “pre-steady-state target cleavage rate” value came out at 0.0606 ± 0.023.

For GGAGACCUAUGAAGUACAACCUACUACCUCA, the “pre-steady-state target cleavage rate” value turned out to be 0.00479 ± 0.0035.

As for GGAGAGGAUACUAUACUAGCUACUACCUCA, the “pre-steady-state target cleavage rate” value was determined as 0.00387 ± 0.0029.

As to GGAGACCUAACCAUACAACCUACUACCUCA, the “pre-steady-state target cleavage rate” value turned out to be 0.0143 ± 0.0069.

As to GGAGACCAUACAAUACAACCUACUACCUGA, the “pre-steady-state target cleavage rate” value came to 0.00286 ± 0.0028.

As to GGAGAGGAUACUAUACUACCUAGUACCUCA, the “pre-steady-state target cleavage rate” value was 0.00301 ± 0.0017.

As to GGAGUGGAUACUAUACAACCCACUACCUCA, the “pre-steady-state target cleavage rate” value was determined as 0.00487 ± 0.0019.

With GGAGUGGAUACUAUACAACCUACUACGUGA, the “pre-steady-state target cleavage rate” value is 0.00378 ± 0.0015.

Turning to GGAGACGAUACUAUACACCUACUACCUCA, the “pre-steady-state target cleavage rate” value amounted to 0.0134 ± 0.0055.

With GGAGACCAUACUAUACAACCUAGAUCCUCA, the “pre-steady-state target cleavage rate” value came out at 0.00423 ± 0.0039.

In the case of GGAGUGGAUAUCUAUACAACCUACUACCUCA, the “pre-steady-state target cleavage rate” value was determined as 0.00883 ± 0.0052.

In the case of GGAGACCAUACUAUACAACCUACUACAUCA, the “pre-steady-state target cleavage rate” value was found to be 0.00692 ± 0.004.

Take GGAGUGCAUACUAUACAUCCUACUACCUCA: the “pre-steady-state target cleavage rate” value came to 0.0107 ± 0.0041.

Turning to GGAGAGGAUACUGAUACAACCUACUACCUCA, the “pre-steady-state target cleavage rate” value came out at 0.00615 ± 0.0037.

On to GGAGAGGAUACUAUUCAAGCUACUACCUCA, for which the “pre-steady-state target cleavage rate” value is 0.00323 ± 0.002.

As to GGAGACGAUACUAUACAAGCUAGUACCUCA, the “pre-steady-state target cleavage rate” value amounted to 0.00387 ± 0.002.

As for GGAGAGGAUAGUAUACAACCUACUACCACA, the “pre-steady-state target cleavage rate” value was 0.00287 ± 0.002.

With “GGAGACCAUACUAUACAACCUACUACCUCA [g2:g23:cont:t1A]”, the “pre-steady-state target cleavage rate” value came to 0.0141 ± 0.0046.

GGAGACCAUACUACUACAACCUACUACCUCA: the “pre-steady-state target cleavage rate” value amounted to 0.0205 ± 0.0057.

For the sequence GGAGACCAUACUAUACAACCUAGUACCUCA, the “pre-steady-state target cleavage rate” value was determined as 0.00446 ± 0.0014.

For “GGAGACCUUACUAUACAACCUACUACCUCU [g2:g22:cont:t1U]”, the “pre-steady-state target cleavage rate” value is 1.04 ± 0.39.
